In PubChem BioAssay one finds composite z-score and z-score data, which are given here for five compounds.

Activity calls are given as the source filed them. Unless noted, the rule behind the calls is not given here.

Test [1] is described as follows: anti-His antibody binders, primary screen, artefact control for SMM control protein annotation, biochemical, small-molecule microarray, 635 nm fluorescence (AID 1128).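 Note: score merges feature fluorescence with signal-to-noise for each printed compound spot.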 As to conditions: anti-His Alexa647 antibody binding, higher = more signal.
The test system of test [2] is Human papillomavirus type 1a E7 protein (residues 1-88). In words: HPV1a E7 small-molecule binders, primary screen, biochemical, small-molecule microarray, residues 1-88, 635 nm (AID 1129). As to conditions: small-molecule microarray binding, fluorescence 635 nm; higher = more signal.
Test [3] deals with Focal adhesion kinase 1 (Homo sapiens) (UniProt Q05397). In words: small-molecule microarray binders of FAK, primary screen, biochemical, 635/667 nm fluorescence, BSA, DTT (AID 1130).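 Note: composite of spot emission at 667 nm and signal to noise over triplicate slides.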 Conditions: PTK2 binding, 635 nm fluorescence, higher = more signal.
Test [4] relates to Fibrinogen (Alexa647-labelled). Put plainly: fibrinogen binders on compound microarrays, profiling panel, artefact control for SMM control-protein annotation, biochemical, small-molecule microarray, 635/667 nm fluorescence (AID 1131).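 Note: z-score merges 667 nm fluorescence with per-spot signal-to-noise over triplicate slides.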 Conditions: fibrinogen-A647 binding fluorescence, higher = more signal.
Test [5] concerns the target Follistatin (Homo sapiens) (UniProt P19883). Put plainly: follistatin binders on small-molecule microarrays, primary screen, biochemical, small-molecule microarray, 635/667 nm fluorescence (AID 1132). Conditions: FST binding, 635 nm fluorescence, higher = more signal.
The target in test [6] is Fibroblast growth factor 2 (Homo sapiens) (UniProt P09038). Put plainly: FGF2 binders on small-molecule microarrays, primary screen, biochemical, small-molecule microarray, 635/667 nm fluorescence (AID 1133). As to conditions: small-molecule microarray binding, FGF2, fluorescence 635/667; higher = more signal.
A short description of test [7]: mitochondrial membrane potential change in A549 cells, profiling panel, cell-based, JC-1 fluorescence, basal, 24 h, 100 nL (AID 1138).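 Note: A549 lung adenocarcinoma cells under basal conditions with no added stimulus; test concentration not given here.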 Conditions: higher = more signal.
Another test has as its system Lefty1. Put plainly: Lefty1 binders on small-molecule microarrays, primary screen, biochemical, small-molecule microarray, 635/667 nm fluorescence (AID 1139). Conditions: small-molecule microarray binding, fluorescence 635/667; higher = more signal.
Test [8] concerns wheat germ agglutinin (Triticum aestivum), Alexa647-labelled. Put plainly: wheat germ agglutinin binders on compound microarrays, profiling panel, artefact control for SMM control-protein annotation, biochemical, small-molecule microarray, 635/667 nm fluorescence (AID 1140).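 Note: score merges 667 nm feature emission with signal to noise over triplicate slides.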 As to conditions: WGA-A647 binding, 635 nm fluorescence, higher = more signal.
The target of test [9] is Luciferin 4-monooxygenase (Photinus pyralis) (UniProt P08659). In words: firefly luciferase enzyme inhibitors, primary screen, biochemical, luminescence, purified enzyme, 2006 set (AID 1141).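 Note: cell-free assay with purified firefly luciferase at 100 ng per well in PBS; test concentration not given here.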 Conditions: SteadyGlo luminescence, 30 min, higher = more signal, called active from +8 up or from −8 down.
Test [10] concerns Wnt5a (protein binding on small-molecule microarray). In words: Wnt5a binders on small-molecule microarray, primary screen, biophysical, 635/667 nm fluorescence (AID 1142).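 Note: fluorescence read at 667 nm with signal to noise per printed feature.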 As to conditions: 635 nm fluorescence, higher = more signal.
Test [11] can be described thus: cell viability in Huh7 cells, primary screen, cytotoxicity control for HCV replication inhibitor project, CellTiter-Glo luminescence, basal, 48 h (AID 1143).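 Note: Huh7 hepatoma cells carrying a hepatitis C replication reporter with no stimulus; test concentration not given here.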 Conditions: Huh7 HCV replicon, higher = more signal, called active from +8 up or from −8 down.
Test [12] in a line: P. aeruginosa biofilm formation inhibitors, primary screen, PAO1 strain, BacTiter-Glo luminescence, LB-PBS (AID 1144). Conditions: 12 h, higher = more signal.
Test [13] can be described thus: CREB reporter modulators without forskolin, primary screen, cell-based, PC12, CRE-LacZ reporter, unstimulated (AID 1145). As to conditions: no forskolin, luminescence, 4.5 h, higher = more signal, called active from +8 up or from −8 down.
A short description of test [14]: CREB reporter modulators under forskolin, primary screen, cell-based, PC12, CRE-LacZ reporter, forskolin-stimulated (AID 1146).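 Note: PC12 cells with 6xCRE LacZ reporter stimulated by forskolin 10 µM; beta-galactosidase reporter signal reflecting CREB driven transcription.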 Conditions: luminescence, 4.5 h, higher = more signal, called active from +8 up or from −8 down.
In test [15] the target is Streptavidin (Streptomyces avidinii) (UniProt P22629). In words: streptavidin binders on small-molecule microarray, primary screen, artefact control for SMM compound annotation, biophysical, 635/667 nm fluorescence (AID 1147).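 Note: signal reflects streptavidin binding to arrayed compounds as a control protein.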 As to conditions: streptavidin binding, higher = more signal.
A short description of test [16]: small-molecule binders of probe aInhba, primary screen, biochemical, small-molecule microarray, 635/667 nm fluorescence (AID 1148).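 Note: score merges 667nm spot fluorescence with signal-to-noise for antibody binding to printed compounds.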 Conditions: higher = more signal.
The target in test [17] is Torsin-1A (Homo sapiens) (UniProt O14656). Put plainly: torsin A binders from cell lysate, primary screen, small-molecule microarray, wild-type, 635/667 nm (AID 1149). Conditions: COS7 hTOR1A-WT lysate, 635 nm fluorescence, higher = more signal.
Test [18] shares this target. Put plainly: small-molecule binders of mutant TOR1A in lysate, primary screen, cell lysate, small-molecule microarray, COS7 lysate, 635/667 nm fluorescence (AID 1150).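 Note: score pools 667 nm emission and signal to noise measuring lysate protein binding.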 As to conditions: COS7 hTOR1A mutant lysate, 635 nm fluorescence, higher = more signal.
Test [19] concerns Sonic hedgehog protein (Shh). In words: small-molecule binders of Shh protein, primary screen, biochemical, small-molecule microarray, 635/667 nm fluorescence (AID 1151).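 Note: Shh protein binding to compounds spotted on small-molecule microarray slides; score combines spot fluorescence intensity with signal-to-noise across triplicate slides.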 As to conditions: small-molecule microarray binding, 635 nm fluorescence; higher = more signal.

Chain of Fibroblast growth factor 2 (Homo sapiens) (P09038 whole entry, looked up): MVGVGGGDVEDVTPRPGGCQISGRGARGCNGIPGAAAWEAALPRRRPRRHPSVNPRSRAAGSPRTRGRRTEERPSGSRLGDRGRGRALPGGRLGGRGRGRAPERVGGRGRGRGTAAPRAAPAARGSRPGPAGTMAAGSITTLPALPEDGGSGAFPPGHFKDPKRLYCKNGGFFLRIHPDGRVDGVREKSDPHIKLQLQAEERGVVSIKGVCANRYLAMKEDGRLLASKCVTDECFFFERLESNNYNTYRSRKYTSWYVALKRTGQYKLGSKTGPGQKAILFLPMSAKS
Chain of Follistatin (Homo sapiens) (P19883 whole entry, looked up): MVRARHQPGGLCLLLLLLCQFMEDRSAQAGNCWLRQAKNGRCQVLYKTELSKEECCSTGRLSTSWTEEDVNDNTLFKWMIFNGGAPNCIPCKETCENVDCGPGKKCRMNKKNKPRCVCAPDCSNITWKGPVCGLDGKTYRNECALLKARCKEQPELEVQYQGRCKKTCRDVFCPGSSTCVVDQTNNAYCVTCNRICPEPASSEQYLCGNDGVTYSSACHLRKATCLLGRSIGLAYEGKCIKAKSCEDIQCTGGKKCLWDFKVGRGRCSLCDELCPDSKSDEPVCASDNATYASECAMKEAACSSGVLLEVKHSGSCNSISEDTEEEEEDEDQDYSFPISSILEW
Chain of Focal adhesion kinase 1 (Homo sapiens) (Q05397 whole entry, looked up): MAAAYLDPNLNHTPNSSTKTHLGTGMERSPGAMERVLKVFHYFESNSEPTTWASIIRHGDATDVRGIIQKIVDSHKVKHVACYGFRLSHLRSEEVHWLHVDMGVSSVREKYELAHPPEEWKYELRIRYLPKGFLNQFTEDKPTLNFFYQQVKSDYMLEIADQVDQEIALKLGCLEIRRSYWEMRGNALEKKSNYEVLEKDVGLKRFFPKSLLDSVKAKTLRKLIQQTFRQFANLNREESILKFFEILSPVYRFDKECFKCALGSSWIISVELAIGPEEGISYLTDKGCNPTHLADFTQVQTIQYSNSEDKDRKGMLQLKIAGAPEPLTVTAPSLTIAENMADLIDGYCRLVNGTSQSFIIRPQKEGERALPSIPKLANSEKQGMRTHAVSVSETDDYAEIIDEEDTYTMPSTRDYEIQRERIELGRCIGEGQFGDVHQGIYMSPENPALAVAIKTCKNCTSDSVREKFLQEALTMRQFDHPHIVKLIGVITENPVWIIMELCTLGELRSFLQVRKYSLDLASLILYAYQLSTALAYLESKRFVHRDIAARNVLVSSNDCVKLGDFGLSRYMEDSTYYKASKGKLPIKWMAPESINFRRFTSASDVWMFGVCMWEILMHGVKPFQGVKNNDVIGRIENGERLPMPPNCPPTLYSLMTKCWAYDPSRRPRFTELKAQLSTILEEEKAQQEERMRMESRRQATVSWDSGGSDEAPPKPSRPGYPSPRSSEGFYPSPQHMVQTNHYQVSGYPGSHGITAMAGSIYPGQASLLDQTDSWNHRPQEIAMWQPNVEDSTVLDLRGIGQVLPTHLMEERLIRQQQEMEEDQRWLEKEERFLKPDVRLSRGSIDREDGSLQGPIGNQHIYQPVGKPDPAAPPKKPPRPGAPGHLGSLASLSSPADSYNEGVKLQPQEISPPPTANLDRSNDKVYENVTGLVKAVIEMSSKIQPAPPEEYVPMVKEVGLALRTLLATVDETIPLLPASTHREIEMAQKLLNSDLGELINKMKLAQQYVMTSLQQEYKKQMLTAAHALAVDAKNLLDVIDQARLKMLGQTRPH
Chain of Luciferin 4-monooxygenase (Photinus pyralis) (P08659 whole entry, looked up): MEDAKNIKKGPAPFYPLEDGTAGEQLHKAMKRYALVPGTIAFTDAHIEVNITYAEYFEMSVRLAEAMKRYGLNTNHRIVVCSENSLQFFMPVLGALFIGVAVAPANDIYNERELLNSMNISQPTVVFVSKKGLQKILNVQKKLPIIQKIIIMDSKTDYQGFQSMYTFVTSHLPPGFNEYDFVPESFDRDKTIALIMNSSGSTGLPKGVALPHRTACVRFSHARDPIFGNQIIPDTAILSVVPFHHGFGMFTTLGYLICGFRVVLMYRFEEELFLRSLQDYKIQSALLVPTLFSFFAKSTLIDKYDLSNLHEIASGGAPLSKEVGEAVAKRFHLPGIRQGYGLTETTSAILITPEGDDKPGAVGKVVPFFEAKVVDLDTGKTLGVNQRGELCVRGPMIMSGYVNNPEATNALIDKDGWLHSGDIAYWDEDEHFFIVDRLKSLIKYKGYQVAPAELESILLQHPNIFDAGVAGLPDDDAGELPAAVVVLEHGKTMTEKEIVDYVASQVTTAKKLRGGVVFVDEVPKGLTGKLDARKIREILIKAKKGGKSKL
Chain of Streptavidin (Streptomyces avidinii) (P22629 whole entry, looked up): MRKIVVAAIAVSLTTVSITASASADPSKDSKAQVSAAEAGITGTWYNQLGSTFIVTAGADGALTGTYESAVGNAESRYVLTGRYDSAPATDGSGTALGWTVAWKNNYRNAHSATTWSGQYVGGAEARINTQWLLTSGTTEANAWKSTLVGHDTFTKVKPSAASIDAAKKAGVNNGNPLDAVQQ
Chain of Torsin-1A (Homo sapiens) (O14656 whole entry, looked up): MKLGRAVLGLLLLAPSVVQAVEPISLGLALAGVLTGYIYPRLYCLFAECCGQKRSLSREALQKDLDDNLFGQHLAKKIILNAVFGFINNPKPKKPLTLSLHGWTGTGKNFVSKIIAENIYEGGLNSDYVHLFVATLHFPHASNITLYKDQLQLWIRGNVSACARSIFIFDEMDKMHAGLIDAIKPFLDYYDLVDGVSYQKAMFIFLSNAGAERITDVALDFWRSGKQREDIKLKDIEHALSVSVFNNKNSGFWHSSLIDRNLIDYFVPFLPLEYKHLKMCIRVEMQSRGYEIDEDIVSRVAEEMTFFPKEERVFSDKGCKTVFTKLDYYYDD

With `O=C(O)[C@]1(CCS(=O)(=O)c2ccccc2)N=C(c2ccc(OCCCO)cc2)O[C@@H]1c1ccccc1`, the composite z-score in test [1] is 0.367; in test [2], 0.228; in test [3], 0.221; in test [4], 0.447; in test [5] it was -0.029; in test [6], -0.0377. Besides, the composite z-score is -0.655 in the test on Lefty1; 1.36 in [8]; 0.235 in [10]; -0.0087 in [15]; 0.297 in test [16]; -0.0493 in the test with Torsin-1A (Homo sapiens) [17]. The composite z-score was -0.301 in the test with Torsin-1A (Homo sapiens) [18] and -0.439 in test [19]. Also, the z-score in test [7] is 0.0511; in test [9], -1.87 (inactive); in test [11], 0.495 (inactive); in test [12], 0.869 (inactive); in [13], 0.19 (inactive); in test [14], -0.534 (inactive).

In the case of `NC(=O)[C@@H]1[C@H]2C(=O)O[C@H](c3ccccc3)[C@H](c3ccccc3)N2[C@H](c2ccccc2OCCO)[C@@]12C(=O)Nc1ccc(C#CCCO)cc12`, the composite z-score is 0.553 in test [1]; -0.464 in [2]; 0.155 in [3]; 0.947 in test [4]; -0.0704 in test [5]; -0.455 in [6]. The composite z-score in the test on Lefty1 is -0.128; in test [8], 0.335; in [10], -0.335; in [15] it was 0.837; in test [16], -0.0407; in the test with Torsin-1A (Homo sapiens) [17], -0.969. Also, the composite z-score in the test with Torsin-1A (Homo sapiens) [18] is 0.115; in test [19], -0.116. Besides, the z-score is 0.669 in [7]; 1 (inactive) in test [9]; -3.21 (inactive) in [11]; -0.663 (inactive) in test [12]; 0.299 (inactive) in test [13]; -0.445 (inactive) in test [14].

Consider `O=C1N(Cc2ccccc2)c2ccccc2[C@H]2OC(c3ccc(OCCCO)cc3)=N[C@@]12CCS(=O)(=O)c1ccccc1`, for which the composite z-score is 1.68 in test [1]; 1.25 in test [2]; 1.06 in [3]; 0.984 in test [4]; 1.2 in test [5]; 1.36 in test [6]. Also, the composite z-score with Lefty1 was determined as 0.689; in test [8], 0.726; in test [10], 0.889; in test [15], 0.211; in test [16] it was 0.166; in the test with Torsin-1A (Homo sapiens) [17] it was 0.795. In addition, the composite z-score with Torsin-1A (Homo sapiens) [18] turned out to be 0.591; in test [19] it was 2.09. The z-score in test [7] is -1.26; in test [9], -0.202 (inactive); in test [11] it was -4.05 (inactive); in [12], -1.19 (inactive); in [13], 2.96 (inactive); in test [14], -1 (inactive).

`CN(C)C(=O)[C@@]1(CCC(=O)OC(C)(C)C)N=C(c2ccc(OCCCO)cc2)O[C@H]1c1ccccc1N=[N+]=[N-]`: the composite z-score in test [1] amounted to 0.546; in test [2], 1.32; in [3] it was 0.162; in [4], 1.04; in test [5] it was 1.45; in [6], 1.58. Also, the composite z-score is 0.722 in the test with Lefty1; 1.01 in test [8]; 1.46 in [10]; 1.6 in test [15]; 0.277 in test [16]; 1.76 in the test with Torsin-1A (Homo sapiens) [17]. Besides, the values for the composite z-score (in the test with Torsin-1A (Homo sapiens) [18]; in test [19]) were 2.25 and 0.18, respectively. Further, the z-score in [7] is 1.15; in test [9] it was -7.12 (inactive); in test [11] it was -1.84 (inactive); in test [12], -0.0215 (inactive); in [13], 1.31 (inactive); in test [14], -1.33 (inactive).

Consider `CCCC=C(CCC)[C@@H](NS(=O)(=O)CC)c1ccccc1`, for which the composite z-score was 0.365 in [1]; 1.18 in test [2]; 0.655 in [3]; 0.976 in test [4]; 0.322 in test [5]; 0.152 in [6]. Also, the composite z-score in the test on Lefty1 was -0.346; in [8], 0.265; in test [10], 0.356; in test [15], 1.08; in test [16] it was 0.279; with Torsin-1A (Homo sapiens) [17], 0.252. Moreover, the figures for the composite z-score (in the test with Torsin-1A (Homo sapiens) [18]; in test [19]) were 0.0756 and -0.324, respectively. Also, the z-score in test [7] was -1.72; in test [9] it was 2.1 (inactive); in test [11] it was -2.11 (inactive); in test [12], 0.932 (inactive); in [13], 0.59 (inactive); in test [14] it was 1.16 (inactive).
